Assay results as given in PubChem BioAssay (Tox21).
Records with an inconclusive call do not appear. Entries that show only a call come without a potency. Values without a mark were called inactive. Active and inactive are the calls of the source. Calls follow the shape of the dose curve; as a rule, active = well fitted curve in the direction sought with a large enough effect in the repeat runs; inconclusive = weak or mixed curves; inactive = no such curve, though single readings can be large; an effect the other way counts as inactive or inconclusive.

Columns and labels:
[1] = qHTS RealTime-Glo MT Cell Viability Assay in HepG2 cells - 8 hour (AID 1224873); settings: RealTime-Glo luminescence; series mostly up to 76.8 µM; also: nearly all actives have a fitted effect of over 55% in size; also: potency is read from the fitted curve at half-maximal effect
Summary of the method: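 HepG2 cells mixed with RealTime-Glo MT reagents (NanoLuc plus cell-permeant prosubstrate) were seeded at 600 cells/well, incubated 5 h at 37 C/5% CO2, then pinned with compounds in DMSO; nonlytic luminescence tracked viability during 40 h treatment.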

[2] = qHTS RealTime-Glo MT Cell Viability Assay in HEK293 cells - 40 hour (AID 1224874); settings: RealTime-Glo luminescence; max response: stronger effect = lower value; also: nearly all actives have a fitted effect of over 50% in size; also: potency is read from the fitted curve at half-maximal effect
Summary of the method: (§1)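 HEK293 + NanoLuc + prosubstrate, 600 cells/well; 5 h, 37 C/5% CO2; compound 23 nL in DMSO by pintool; 37 C; luminescence read at 0, 8, 16, 24, 32 and 40 h time points.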

[3] = A CellTox Green Cytotoxicity Assay to monitor cytotoxicity in HepG2 cells - 24 hour (AID 1224878); settings: CellTox Green fluorescence; series mostly up to 76.8 µM; also: nearly all actives have a fitted effect of over 45% in size; also: potency is read from the fitted curve at half-maximal effect
Summary of the method: (§2)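 Measurements at 0, 8, 16, 24, 32 and 40 h of treatment captured CellTox Green fluorescence in HepG2 cells that had been co-plated with reagent and preincubated 5 h at 37 C/5% CO2.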

[4] = A CellTox Green Cytotoxicity Assay to monitor cytotoxicity in HepG2 cells - 40 hour (AID 1224879); settings: CellTox Green fluorescence; series mostly up to 76.8 µM; also: nearly all actives have a fitted effect of over 40% in size; also: potency is read from the fitted curve at half-maximal effect
Summary of the method: as §2

[5] = qHTS RealTime-Glo MT Cell Viability Assay in HEK293 cells - 0 hour (AID 1224880); settings: RealTime-Glo luminescence; series mostly up to 76.8 µM; also: top concentration of the series differs between compounds; nearly all actives have a fitted effect of over 45% in size
Summary of the method: as §1

[6] = A CellTox Green Cytotoxicity Assay to monitor cytotoxicity in HEK293 cells - 24 hour (AID 1224875); settings: CellTox Green fluorescence; series mostly up to 76.8 µM; also: nearly all actives have a fitted effect of over 45% in size
Summary of the method: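 Tox21 screen in HEK293: membrane-impermeant cyanine dye fluoresces on binding dead-cell DNA; compound pinned 5 h post-seeding, plates held at 37 C, signal read repeatedly through 40 h.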

[7] = A CellTox Green Cytotoxicity Assay to monitor cytotoxicity in HepG2 cells - 16 hour (AID 1224876); settings: CellTox Green fluorescence; series mostly up to 76.8 µM; also: nearly all actives have a fitted effect of over 45% in size
Summary of the method: as §2

[8] = qHTS RealTime-Glo MT Cell Viability Assay in HepG2 cells - 32 hour (AID 1224877); settings: RealTime-Glo luminescence; series mostly up to 76.8 µM; also: nearly all actives have a fitted effect of over 55% in size; also: potency is read from the fitted curve at half-maximal effect
Summary of the method: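 HepG2 cells were seeded at 600 cells/well together with NanoLuc luciferase and a cell-permeant prosubstrate, preincubated 5 h at 37 C/5% CO2, then pin-dosed with compounds in DMSO. Nonlytic luminescence from viable cells was read at each time point.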

SMILES | Potency [1] | Potency [2] | Potency [3] | Potency [4] | Potency [5] | max response [2] [%] | Potency [6] | Potency [7] | Potency [8]
CC(C)(c1ccc(O)c(-c2ccccc2)c1)c1ccc(O)c(-c2ccccc2)c1 | 49 µM (active) | 19.5 µM (active) | 49 µM (active) | 49 µM (active) | inactive |  |  |  | 
CC(C)[C@H](C(=O)OC(C#N)c1cccc(Oc2ccccc2)c1)c1ccc(OC(F)F)cc1 (stereo partly specified) |  |  | inactive | inactive |  | -16.8 | inactive | inactive | inactive
CCCCCCCCCCBr | inactive |  | inactive | inactive | inactive | -10.6 |  | inactive | inactive
Clc1ccc(C(Cl)(Cl)Cl)c(Cl)c1 | inactive |  |  |  |  |  |  | inactive | inactive
COc1cccc(C(=O)CCN[C@@H](C)[C@H](O)c2ccccc2)c1 | inactive |  |  |  | inactive |  |  | inactive | 23.9 µM (active)
COC(=O)N(C(=O)N1COC2(C(=O)OC)Cc3cc(Cl)ccc3C2=N1)c1ccc(OC(F)(F)F)cc1 (stereo unspecified) | inactive |  | inactive | inactive |  |  | inactive |  | inactive
O=CC(Br)(Br)Br |  | 2.45 µM (active) | 48.8 µM (active) | 43.5 µM (active) | inactive |  |  |  | 43.5 µM (active)
COC[C@H](C)N(C(=O)CCl)c1c(C)csc1C | inactive |  | inactive | inactive | inactive | 19.6 | inactive | inactive | inactive
O=S(=O)(c1ccc(Cl)cc1)c1ccc(Cl)cc1 |  |  | inactive | inactive |  |  |  | inactive | inactive
CCOP(=O)(NC(C)C)Oc1ccc(SC)c(C)c1 (stereo unspecified) | inactive | 13.8 µM (active) |  |  | inactive |  | inactive |  | inactive
N#C/C=C/C#N | inactive |  | inactive | inactive |  |  |  | inactive | inactive
CCOC(=O)OC1=C(c2cc(C)ccc2C)C(=O)NC12CCC(OC)CC2 (stereo unspecified) | inactive |  | inactive | inactive | inactive | -0.185 |  | inactive | inactive
CCc1nn(C)c(C(=O)NCc2ccc(C(C)(C)C)cc2)c1Cl | inactive |  | inactive | inactive | inactive |  | inactive | inactive | inactive
CC(C)[C@H](C(=O)O[C@H](C#N)c1cccc(Oc2ccccc2)c1)c1ccc(Cl)cc1 |  |  | inactive |  |  |  |  |  | inactive
Nc1ccc(Cl)cc1C(=O)c1ccccc1 | inactive |  | inactive |  | inactive |  |  | inactive | inactive
O=C(CCl)Nc1ccccc1 | inactive | 38.9 µM (active) | inactive |  | inactive |  |  | inactive | inactive
Oc1ccc(C2(c3ccc(O)cc3)CCCCC2)cc1 | inactive | 46.4 µM (active) | inactive |  | inactive |  |  | inactive | inactive
CC(=O)C(Cl)(Cl)Cl | inactive |  | inactive | inactive |  |  | inactive | inactive | inactive
CC(C)(C)c1cc([N+](=O)[O-])cc(C(C)(C)C)c1O |  | 6.92 µM (active) |  |  | inactive |  | inactive | inactive | inactive
CCC(C)c1cc([N+](=O)[O-])cc([N+](=O)[O-])c1OC(=O)C=C(C)C (stereo unspecified) |  | 21.9 µM (active) | inactive |  | inactive |  | inactive | inactive | 49 µM (active)
COP(=O)(OC)SCn1c(=O)oc2cc(Cl)cnc21 | inactive |  | inactive | 49 µM (active) | inactive |  | inactive | inactive | inactive
CCOC(=O)c1ccccc1S(=O)(=O)NC(=O)Nc1nc(Cl)cc(OC)n1 | inactive |  | inactive | inactive |  |  |  | inactive | inactive
N#CC(Cl)Cl | inactive |  | inactive |  | inactive |  |  | inactive | inactive
CN(C)c1ccc(N=Nc2ccccc2)cc1 |  |  | inactive |  |  |  |  |  | inactive
